Sampled rows, rich in hits. Any-hit rate of the full collection: about 4.5%.
Rce1 inhib = yeast Rce1p protease inhibitors, primary screen, biochemical, fluorescence, cell-free homogeneous; CAAX prenyl protease 2 (Saccharomyces cerevisiae (strain ATCC 204508 / S288c)), Q03530; yeast membranes, quenched prenylated peptide cleavage fluorescence; calls only; 0.27% of 290,000 active;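 active means fall in fluorescence gain of 50% or more versus controls, with final raw signal at or below 3038400; inconclusive means same 50% fall but final raw signal above 3038400; inactive means fall in fluorescence gain under 50%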;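 further: plate controls were neutral control wells for no effect and wells lacking membranes for full effect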
Target sequence (Q03530 whole entry, looked up): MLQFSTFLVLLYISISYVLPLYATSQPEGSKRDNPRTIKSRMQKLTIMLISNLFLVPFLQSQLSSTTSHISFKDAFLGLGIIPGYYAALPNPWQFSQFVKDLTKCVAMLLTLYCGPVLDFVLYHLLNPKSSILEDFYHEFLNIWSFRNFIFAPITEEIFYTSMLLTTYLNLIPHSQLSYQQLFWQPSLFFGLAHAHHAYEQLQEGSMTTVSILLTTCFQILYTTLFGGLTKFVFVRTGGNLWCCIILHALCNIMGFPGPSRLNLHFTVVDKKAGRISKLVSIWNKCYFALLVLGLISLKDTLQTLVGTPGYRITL
Efflux pump mplx = inhibitors of Candida efflux pumps in yeast, primary screen, S. cerevisiae, Nile Red, multiplex; S. cerevisiae Candida pump triplex; inhibition, % at 10 µM; 0.44% of 330,000 active;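 active means plate passing quality check with inhibition over a set limit, or well fluorescence over plate mean plus 4 SD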;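 further: Nile Red retained in pooled yeast measured as flow cytometry median fluorescence; 0% = buffer negative control and 100% = Enniatin B positive control; higher means more Nile Red kept so more efflux inhibition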
Rtt109 Vps75 = inhibitors of C. albicans Rtt109/Vps75 HAT, primary screen, biochemical, ThioGlo CoA-SH fluorescence, plate reader; Histone acetyltransferase RTT109 (Candida albicans (strain SC5314 / ATCC MYA-2876)), …; purified Rtt109/Vps75, 4 h; inhibition, % at 34.9 µM; 0.16% of 330,000 active;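 active means inhibition of at least 50% in every replicate; inconclusive means best replicate reaches 50% inhibition but some replicates fall short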
HDAC3 inhib = HDAC3 deacetylase inhibitors, primary screen, biochemical, fluorescence, cell-free homogeneous. recombinant HDAC3, fluorogenic peptide/trypsin coupled. inhibition, % at 8.3 µM. 0.15% of 320,000 active. AID 2718, 2010; in the data active means inhibition above about 26%, passing the limit was not always enough; inconclusive means no clear call, values can overlap the other calls
GRK2 inh = compounds blocking aptamer binding on GRK2 – biochemical, human GRK2, bead flow cytometry, HTS, primary screen; Beta-adrenergic receptor kinase 1 (Homo sapiens), P25098; FAM-aptamer displacement from GRK2; inhibition of aptamer binding, % at 10 µM; 0.59% of 330,000 active; AID 488847, 2010;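 active means inhibition of aptamer binding above 40%, roughly 3 SD of noise, on plates passing a quality check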;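 further: median bead fluorescence of bound FAM aptamer so fluorescent compounds give negative values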
ALR inh = inhibitors of human ALR sulfhydryl oxidase, primary screen, biochemical, H2O2 detection, HRP-luminol luminescence, single point | inhibition, % (concentration not given with the values) | FAD-linked sulfhydryl oxidase ALR (Homo sapiens), P55789 | AID 485317, 2010 | purified ALR, DTT oxidation | 3.8% of 290,000 active;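 active means mean replicate inhibition above about 79%, with every replicate also reaching it, limit read from the data; inconclusive means only one of the two criteria met; inactive means mean below limit and not every replicate reaching it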
Target sequence (P55789 whole entry, looked up): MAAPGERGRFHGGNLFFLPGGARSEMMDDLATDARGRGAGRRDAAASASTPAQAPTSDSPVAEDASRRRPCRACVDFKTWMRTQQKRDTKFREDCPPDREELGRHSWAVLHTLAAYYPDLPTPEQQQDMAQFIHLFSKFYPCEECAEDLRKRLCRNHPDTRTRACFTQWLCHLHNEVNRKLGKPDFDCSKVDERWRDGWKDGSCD
GRK2 CP1 = GRK2 aptamer-displacing inhibitors, retest, confirmation, biochemical, cherry pick 1, bead flow cytometry; shares compounds with GRK2 inh; bead-bound GRK2, FAM-aptamer displacement; aptamer displacement, % at 10 µM; 4% of 2,000 active; AID 504451, 2011;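 active means aptamer displacement above 40%, near three times the noise of non-fluorescent compounds, on plates passing quality checks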;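 further: negative values mostly reflect intrinsic compound fluorescence rather than true enhancement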
FAM quench CP1 = quenches fluorescent RNA aptamer, GRK2 hit artifact; Carboxyfluorescein RNA aptamer on beads, flow cytometry quenching; active compounds read low; fluorescence response (% of DMSO), % at 10 µM; 2,000 tested, under 10 active; shares compounds with GRK2 inh;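 active means compounds that quench the bead-bound fluorescent RNA probe, cutting fluorescence to under half of the solvent control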;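 further: counterscreen run without GRK2 so only probe quenching by compound is measured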
GRK2 CP2 = GRK2 aptamer-displacing inhibitors, hit retest, confirmation, biochemical, cherry pick 2, bead flow cytometry; 360 tested, under 10 active; bead-bound GRK2, FAM-aptamer displacement; inhibition of aptamer binding, % at 10 µM; AID 504782, 2011; shares compounds with GRK2 inh;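 active means inhibition of aptamer binding above 40%, about triple the noise seen with nonglowing compounds, on plates passing quality control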;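 further: negative values mostly come from compounds that fluoresce themselves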
FAM quench CP2 = aptamer fluorescence quenching in GRK2 counter-screen. shares compounds with GRK2 inh. carboxyfluorescein RNA aptamer beads, flow cytometry quenching; active compounds read low. fluorescence response vs DMSO, % at 10 µM. 360 tested, under 10 active;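 active means response vs DMSO under 50%, meaning signal dropped by over half, treated as fluorescence quencher; inconclusive means no clear call, values can overlap the other calls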;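 further: labelled aptamer on streptavidin beads without GRK2 as a quench counter-screen; 100% = bead fluorescence of DMSO wells and lower means quenching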
* = called active by the depositor.

Screening CCCCC(=O)Nc1ccc(C(=O)NNC(=O)c2ccco2)cc1 returned Efflux pump mplx 0, Rtt109 Vps75 3, HDAC3 inhib -1, GRK2 inh 65*, ALR inh 7, GRK2 CP1 0 and FAM quench CP1 93.
Screening Cc1ccc(C(=O)c2c3ccc(C(F)(F)F)cc3[n+]([O-])n2CCC(N)=O)cc1 returned Rce1 inhib inactive, Efflux pump mplx 0, Rtt109 Vps75 -4, HDAC3 inhib 15, GRK2 inh 2 and ALR inh 28.
Screening CCN(CC)C(=O)c1ccccc1NS(=O)(=O)c1ccc(OC)c(C(=O)N2CCOCC2)c1 returned Rce1 inhib inactive, Efflux pump mplx 0, Rtt109 Vps75 -10, HDAC3 inhib 0, GRK2 inh 61*, ALR inh -15, GRK2 CP1 -2 and FAM quench CP1 100.
For O=C(CSc1nc2ccccc2c(=O)[nH]1)c1ccc(O)cc1O the results were Rce1 inhib inactive and Rtt109 Vps75 2.
O=C(NCCCN1CCN(c2ccccc2F)CC1)Nc1ccc(F)cc1 was read as Rce1 inhib inactive, Efflux pump mplx 0, Rtt109 Vps75 3, HDAC3 inhib 1, GRK2 inh 0, ALR inh -2, GRK2 CP1 -1 and FAM quench CP1 101.
`NC(=O)Cc1ccc(C(=O)c2ccccc2F)s1` gave Rce1 inhib inactive, Efflux pump mplx 0, Rtt109 Vps75 4, HDAC3 inhib 11, GRK2 inh 27, ALR inh -1, GRK2 CP1 2 and FAM quench CP1 96.
CCOC(=O)c1ccc2nc(NC(=O)C(C)C)sc2c1 was read as Rce1 inhib inactive, Efflux pump mplx 0, Rtt109 Vps75 0, HDAC3 inhib 7, GRK2 inh 62*, ALR inh -7, GRK2 CP1 -1 and FAM quench CP1 97.
For Cc1ccc(S(=O)(=O)N2CCOCC2)cc1C(=O)N(Cc1nnc(-c2ccccc2Cl)o1)C1CC1 the results were Rce1 inhib inactive, Efflux pump mplx 0, Rtt109 Vps75 -7, HDAC3 inhib -2, GRK2 inh 44*, ALR inh -1, GRK2 CP2 -2 and FAM quench CP2 100.
`S=c1ncc2[nH]c(=S)[nH]c2[nH]1` gave Rtt109 Vps75 -1.
For COc1ccc(CNc2ccc(N3CCN(C(C)=O)CC3)cc2)cc1OC the results were Rtt109 Vps75 -2.
`COc1ccccc1NC(=O)CCC(=O)OCc1ccc(Cl)cc1` gave Rce1 inhib inactive, Efflux pump mplx 0, Rtt109 Vps75 0, HDAC3 inhib 1, GRK2 inh 97*, ALR inh -7, GRK2 CP1 2 and FAM quench CP1 111.
For CC(OC(=O)c1cccc(-n2cnnn2)c1)c1nc2ccccc2c(=O)[nH]1 (centres undefined) the results were Efflux pump mplx 0, Rtt109 Vps75 0, HDAC3 inhib 0, GRK2 inh 0 and ALR inh 1.
For Cc1cc(=O)c2ccccc2[nH]1 the results were Rce1 inhib inactive, Efflux pump mplx 0, Rtt109 Vps75 7, HDAC3 inhib 5, GRK2 inh 37, GRK2 CP1 1 and FAM quench CP1 98.
CCCCCn1c(NC2CCCCC2)nc2c1c(=O)[nH]c(=O)n2C was read as Rce1 inhib inactive, Efflux pump mplx 0, Rtt109 Vps75 2, HDAC3 inhib 2, GRK2 inh 2 and ALR inh 30.
`Cc1ccc(/C=C/C(=O)Nc2ccc(S(N)(=O)=O)cc2)o1` gave Rce1 inhib inactive, Efflux pump mplx 0, Rtt109 Vps75 11, HDAC3 inhib 1, GRK2 inh 0 and ALR inh 48.
`CCN(CC)CCNC(=O)CNC(=O)c1nn(-c2ccc(OC)cc2OC)c(=O)c2ccccc12` gave Rce1 inhib inactive, Efflux pump mplx 0, Rtt109 Vps75 7, HDAC3 inhib 3, GRK2 inh 0, GRK2 CP1 -4 and FAM quench CP1 103.
Screening Cc1c(C)c2ccc(OC(C)C(=O)NCCCN3CCOCC3)c(C)c2oc1=O (centres undefined) returned Rce1 inhib active, Efflux pump mplx 0, Rtt109 Vps75 0, HDAC3 inhib -17, GRK2 inh 0, ALR inh 0, GRK2 CP1 0 and FAM quench CP1 101.
`CC(C)(CNC(=O)c1cc(-c2ccc(Cl)s2)nc2ccccc12)N1CCOCC1` gave Rce1 inhib inactive, Efflux pump mplx 0, Rtt109 Vps75 1, HDAC3 inhib -18, GRK2 inh 52*, ALR inh -5, GRK2 CP1 -4 and FAM quench CP1 101.
Screening CCOc1ccc(OCC)c(S(=O)(=O)NCc2ccccc2)c1 returned Rce1 inhib inactive, Efflux pump mplx 0, Rtt109 Vps75 3, HDAC3 inhib 2, GRK2 inh 42*, ALR inh -4, GRK2 CP1 1 and FAM quench CP1 93.
Screening Cc1ccc(C(=O)Nc2cccc(C(=O)NCc3ccccc3)c2)cc1 returned Rce1 inhib inactive, Efflux pump mplx 0, Rtt109 Vps75 3, GRK2 inh 0, GRK2 CP1 2 and FAM quench CP1 102.
`COc1ccc(CNC(=O)C2CCCN(Cc3nc(-c4cccc(C)c4)oc3C)C2)cc1` (centres undefined) gave Rce1 inhib inactive, Efflux pump mplx 0, Rtt109 Vps75 11, HDAC3 inhib -7, GRK2 inh 0, ALR inh -7, GRK2 CP1 0 and FAM quench CP1 95.
